Source: PubChem BioAssay AID1159580 (chemical genetic matrix, 2015)
Values joined by “and” are separate entries in the source; they are usually repeats but may differ in a detail not shown here. Equal values may be shown once. The campaign covered roughly 5,500 compounds. About 2,000 (36%) were called active. About 18% were inconclusive and are not listed. No stated cut-off is given here; in the data, active means normalized growth mostly below about 0.91 (no sharp cut-off); inconclusive means no clear call, values can overlap the other calls; inactive means mostly above about 0.92. The list shows a part of the results.

Experiment: chemical genetic growth profiling, strain panel (AID 1159580);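 further: tested at 20 µM; growth read once vehicle control cultures reached saturation at 30 °C; 1 = growth at the plate median or of vehicle wells; lower values mean less growth of the strain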
Settings: S. cerevisiae deletion strains, growth OD

Measured: normalized growth

Cn1c(=O)[nH]c(=O)c2[nH]cnc21
inactive: locus YAL013W, strain DEP1, active compounds read low 0.993 | locus YAL021C, strain ccr4, active compounds read low 0.997 | locus YAL026C, strain drs2, active compounds read low 0.989 | locus YAL030W, strain snc1, active compounds read low 0.995 | locus YBL061C, strain skt5, active compounds read low 1.01 | locus YBR009C, strain hhf1, active compounds read low 0.999 | locus YBR021W, strain FUR4, active compounds read low 0.991 | locus YBR023C, strain chs3, active compounds read low 0.985 | locus YBR171W, strain sec66, active compounds read low 0.982 | locus YBR229C, strain ROT2, active compounds read low 0.987 | locus YBR231C, strain swc5, active compounds read low 0.993 | locus YBR279W, strain paf1, active compounds read low 0.988 | locus YCL011C, strain gbp2, active compounds read low 1 | locus YCL016C, strain dcc1, active compounds read low 0.987 | locus YCL029C, strain bik1, active compounds read low 0.971 | locus YCL061C, strain MRC1, active compounds read low 0.981 | locus YCL069W, strain vba3, active compounds read low 0.999 | locus YCR088W, strain abp1, active compounds read low 0.988 | locus YDL005C, strain med2, active compounds read low 0.966 | locus YDL035C, strain GPR1, active compounds read low 1 | locus YDL040C, strain nat1, active compounds read low 0.99 | locus YDL074C, strain BRE1, active compounds read low 1.01 | locus YDL101C, strain DUN1, active compounds read low 0.984 | locus YDL134C, strain PPH21, active compounds read low 0.999 | locus YDL185W, strain tfp1, active compounds read low 0.955 | locus YDL192W, strain arf1, active compounds read low 0.981 | locus YDR001C, strain nth1, active compounds read low 0.996 | locus YDR069C, strain doa4, active compounds read low 0.971 | locus YDR101C, strain arx1, active compounds read low 0.981 | locus YDR137W, strain rgp1, active compounds read low 0.979 | locus YDR150W, strain NUM1, active compounds read low 0.994 | locus YDR159W, strain sac3, active compounds read low 0.956 | locus YDR162C, strain NBP2, active compounds read low 0.988 | locus YDR195W, strain ref2 1 | locus YDR297W, strain sur2, active compounds read low 1 | locus YDR318W, strain mcm21, active compounds read low 0.98 | locus YDR334W, strain swr1, active compounds read low 1.01 | locus YDR335W, strain msn5, active compounds read low 0.997 | locus YDR388W, active compounds read low 0.966 | locus YDR392W, strain spt3, active compounds read low 0.941 | locus YDR502C, strain sam2, active compounds read low 0.982 | locus YEL003W, strain gim4, active compounds read low 1 | locus YEL037C, strain rad23, active compounds read low 1 | locus YEL061C, strain CIN8 (second series), active compounds read low 0.999 | locus YEL061C, strain CIN8, active compounds read low 0.994 | locus YER015W, strain faa2, active compounds read low 0.996 | locus YER016W, strain bim1, active compounds read low 1.01 | locus YER110C, active compounds read low 0.969 | locus YER111C, strain swi4, active compounds read low 1 | locus YER155C, strain BEM2 (second series), active compounds read low 0.981 | locus YER155C, strain BEM2, active compounds read low 0.989 | locus YER167W, strain BCK2, active compounds read low 0.975 | locus YFR010W, strain ubp6, active compounds read low 1 | locus YGL078C, strain dbp3, active compounds read low 0.969 | locus YGL086W, strain mad1, active compounds read low 0.977 | locus YGL167C, strain pmr1, active compounds read low 1 | locus YGL173C, strain kem1, active compounds read low 0.991 | locus YGL227W, strain vid30, active compounds read low 0.999 | locus YGL240W, strain doc1, active compounds read low 0.969 | locus YGL248W, strain PDE1, active compounds read low 0.983 | locus YGL253W, strain hxk2, active compounds read low 0.975 | locus YGR078C, strain PAC10, active compounds read low 0.996 | locus YGR135W, strain pre9, active compounds read low 0.977 | locus YGR229C, strain SMI1, active compounds read low 0.993 | locus YGR252W, strain gcn5, active compounds read low 1.06 | locus YHR013C, strain ard1, active compounds read low 0.975 | locus YHR027C, strain rpn1, active compounds read low 0.983 | locus YHR030C, strain SLT2, active compounds read low 0.981 and 0.987 | locus YHR079C, strain IRE1 (second series), active compounds read low 0.97 | locus YHR079C, strain IRE1, active compounds read low 0.984 | locus YHR094C, strain hxt1, active compounds read low 0.977 | locus YHR129C, strain ARP1, active compounds read low 0.994 | locus YHR142W, strain chs7, active compounds read low 1 | locus YHR200W, strain rpn10, active compounds read low 0.968 | locus YIL066C, strain RNR3, active compounds read low 0.988 | locus YIL073C, strain SPO22, active compounds read low 0.935 | locus YIL125W, strain kgd1, active compounds read low 0.971 | locus YIR030C, strain dcg1, active compounds read low 0.967 | locus YJL092W, strain hpr5, active compounds read low 0.996 | locus YJL095W, strain BCK1 (second series), active compounds read low 0.999 | locus YJL095W, strain BCK1, active compounds read low 0.977 and 0.976 | locus YJL115W, strain asf1, active compounds read low 0.973 | locus YJL129C, strain trk1, active compounds read low 0.968 | locus YJL134W, strain LCB3, active compounds read low 0.987 | locus YJL154C, strain vps35, active compounds read low 0.998 | locus YJL164C, strain tpk1, active compounds read low 1.01 | locus YJL166W, strain qcr8, active compounds read low 1 | locus YJL168C, strain set2, active compounds read low 0.973 | locus YJL187C, strain SWE1 (second series), active compounds read low 0.987 | locus YJR043C, strain POL32, active compounds read low 1 | locus YJR066W, strain TOR1, active compounds read low 0.911
